# KCNH2 3.1 inh: inhibitors of human KCNH2 3.1 potassium channel isoform | U2OS KCNH2 3.1, thallium flux FluxOr; active compounds read low | activity change, % (tested at about 1.8 µM) | 0.95% of 340,000 active;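 active means maximum activity change below -70%; inconclusive means maximum activity change from -70% to -50%; inactive means maximum activity change above -50%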;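 further: thallium influx rate constant from kinetic fluorescence after stimulation buffer; on the % scale 0 is the no-effect control and ±100 the full control effect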
#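 Virally transduced U2OS (3.1 isoform, 4 h infection in dark at RT) → overnight 37 C → FluxOr + Red40 in HBSS/HEPES, 45 min → stimulation buffer, 2 min kinetic read → rate constant vs DMSO controls.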
# hERG WT inh: inhibitors of human wildtype KCNH2 potassium channel; Q12809; U2OS, BacMam KCNH2, thallium flux FluxOr; active compounds read low; activity change, % at 1.84 µM; 0.37% of 340,000 active; AID 720551;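 active means maximum activity change below -70%; inconclusive means maximum activity change between -70% and -50%; inactive means maximum activity change above -50%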; further: on the % scale 0 is the no-effect control and ±100 the full control effect
#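 U2OS cells were transduced with wild-type KCNH2 virus (2.03 x 10^8 / mL) for 4 h at room temperature, then cultured overnight at 37 C. Thallium flux was read with FluxOr dye. Rate constants were normalized to DMSO controls.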
# A-T KAP1 phos: candidate therapy for ataxia-telangiectasia; F2112 A-T fibroblasts, KAP-1 phosphorylation AlphaLISA; neocarzinostatin DNA damage 30 min before lysis; Potency, µM (titrated, usually from 57.5 µM), inactives show at the highest dose activation, usual class: activators; 0.19% of 320,000 active; AID 485349; further: potency means the concentration at half of the fitted maximal effect; % of control where 0% means no effect; nearly all actives have a fitted effect of over 45% in size
#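 ATM-like activity read as KAP-1 phosphorylation via AlphaLISA donor/acceptor antibody pairs after lysis and 6 hr at 25C. Cells were ATM-null patient fibroblasts (F2112, hTERT), dosed 60 min, then exposed to the DSB inducer NCS for 30 min.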
# 12-LOX inh: inhibitors of human 12S-lipoxygenase ALOX12; P18054; purified 12hLO, xylenol orange hydroperoxide absorbance; Potency, µM (series often up to 108 µM), inactives show at the top dose activity change, negative = inhibition, most hits filed as inhibitors; 1.1% of 580,000 active; AID 1671190; further: potency means the concentration at half of the fitted maximal effect; on the % scale 0 is the no-effect control and ±100 the full control effect
#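 Purified human 12hLO at 150 nM in 25 mM Hepes, 0.01% Triton X-100, pH 7.0, preincubated 15 min at room temperature with compound. Reaction started with 40 uM arachidonic acid, 30 min at room temperature. Hydroperoxide measured by Fe-xylenol orange, 573/405 nm absorbance ratio.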
# Numbers without * were called inactive; i = inactive; u = inconclusive; x = no result given; ! = not active in a repeat; [ ] = another dose, or the depositor's remark. Sampled rows, rich in hits. Any-hit rate of the full collection: about 1.8%. Unless noted, the call rests on the fitted dose curve; in most records, active means well fitted curve in the direction sought with a large enough effect; inconclusive means small, poorly fitted or top-dose-only effect, or another doubt; inactive means no such curve, though single readings can be large; an effect the other way counts as inactive or inconclusive.
SMILES,KCNH2 3.1 inh,hERG WT inh,A-T KAP1 phos,12-LOX inh
O=C(NNc1cc(N2CCCC2)nc(N2CCCC2)n1)c1ccc([N+](=O)[O-])cc1,-90*,-41,-7%,17%
Cc1ccc(/C=C/C(=O)NCCCN2CCN(CCCNC(=O)/C=C/c3ccc(C)o3)CC2)o1,-76*,-2,5%,19%
COc1cccc([S+](=O)([O-])N2CCC3(CC2)CC(=O)Nc2ccccc2O3)c1,x,x,x,-6%
CCOc1ccc(/C(O)=C2/C(=O)C(=O)N(c3ncccn3)C2c2ccc(Cl)cc2)cc1 (centres undefined),-30,-14,2%,0%
C=CCn1cc2c3c(cccc31)[C@H](CC(C)C)N[C@H](C(=O)NCCOC)C2,x,x,x,-1%[176 µM]
O=C(Cc1ccc(Cl)cc1)N1CCC2(CC1)NC(=O)N(c1ccc(F)cc1)N2,x,x,x,2.5µM*
Cc1cccnc1NC(=S)Nc1ccc(Br)cc1Cl,-4,-13,30%,11µM*
CCCOc1ccc(/C(O)=C2/C(=O)C(=O)N(CCOC)C2c2cccnc2)cc1 (centres undefined),x,x,x,0%
O=C(CCCc1ccccc1)NCc1nnc2cc(-c3nc(C4CC4)no3)ccn12,x,x,x,8%
O=C(CN1C(=O)NC(c2ccccc2)(c2ccccc2)C1=O)N1CCN(c2ccccc2F)CC1,-198*,1,-6%,0%
CCN1CCN(C(=O)Nc2ccc(C)cc2C)CC1,x,x,x,21%
CCOCCCNC(=S)N1CCc2cc(OC)c(OC)cc2C1,x,x,x,7%
CN(Cc1ccccc1)C(=O)COc1ccc2c(=O)c(-c3ccc(Cl)cc3)coc2c1,x,x,x,0%
O=C1C=CC(=O)N1c1ccc2ccccc2c1,1,0,x,40µM*
S=C(NCCc1ccccc1)N/N=C/c1ccccc1Br,x,x,x,35µM*
COc1cccc(C(=O)CN2C3=NCCCN3c3ccccc32)c1,-93*,-6,2%,0%
O=C(OCC(=O)N1CCN(C(=O)c2ccco2)CC1)c1cc(-c2ccco2)nc2ccccc12,-8,10,2%,4.5µM*
O=c1[nH]c(C2CCN(Cc3cccc(-c4cccs4)c3)CC2)nc2ccc(F)cc12,x,x,x,20%
O=c1c(-c2ccco2)nc2ccccc2n1C(c1ccccc1)c1nc2ccccc2[nH]1 (centres undefined),x,x,x,18µM*
N#CC1=C(N)SC(N)=C(C#N)C1c1cccc(Oc2ccccc2)c1,8,-10,-12%,14µM*
CC1=C[C@@H](CN2CCN(c3cnccn3)CC2)[C@H](C(C)C)C[C@H]1Cc1nnc(-c2ccccc2)o1,x,x,x,-3%
COc1ccc(-n2c(SCC(=O)Nc3cc(Cl)ccc3OC)nc3c(c2=O)SCC3)cc1,x,x,x,-3%
O=C(Cn1nc(-c2ccc(F)cc2)c2ccccc2c1=O)N1CCOCC1,x,x,x,-26%
COc1ccc(CCN(C)C(=O)CSc2ncnc3sccc23)cc1OC,1,-9,5%,-1%
FC(F)(F)c1ccc2nc([C@H]3CCN(Cc4ccc(Cl)cc4)C3)[nH]c2c1,x,x,x,32µM*
SMILES,KCNH2 3.1 inh,hERG WT inh,A-T KAP1 phos,12-LOX inh
C(=N\Nc1ccccc1)/c1ccc(N2CCOCC2)cc1,2,7,-2%,14µM*
Cc1cc(-c2csc3nc[nH]c(=S)c23)cc(C)c1C,11,-8,-4%,28µM*
CCN=c1scc(C)n1/N=C/c1cc(Br)c(O)c(Br)c1,6,-6,-1%,25µM*
O=C(N/N=C/c1ccncc1)c1cc2ccccc2cc1O,1,-17,3%,i
COc1ccc(/C=C2\SC(=O)N(CCCC(=O)Nc3cc(Cl)ccc3C(=O)O)C2=O)cc1,4,-11,4%,35µM*
O=C(c1cccc(F)c1)N1CCC2(CC1)NC(=O)N(c1ccccc1Cl)N2,x,x,x,1.3µM*
COc1cccc(NC(=O)c2ccc3c(c2)CCC3)c1,x,x,x,-21%
CCCNC(=O)c1ccc(N2CCC3(CC2)CC(c2cccc(Br)c2)=NO3)c(NC(=O)c2ccccc2)c1,-42,-37,5%,u
COc1ccc(-n2c(SCC(=O)Nc3ccc(C(N)=O)cc3)nc3ccccc3c2=O)cc1,x,x,x,1%
Cc1ccc(NC(=S)NNc2ccc(C(=O)O)cc2[N+](=O)[O-])cc1C,-5,-2,x,1.4µM*
CCC(NC(=O)c1ccc(COC)cc1)c1ccccc1OC(F)F (centres undefined),x,x,x,0%
Cc1ccc2nc(Cl)c(C3CC(c4ccco4)=NN3S(C)(=O)=O)cc2c1 (centres undefined),-4,19,7%,13µM*!
O=C(CCN1CCN(C/C=C/c2ccccc2)CC1)Nc1ccc(Cl)cc1,-99*,-38,4%,u
Cn1c2c(c(=O)n(C)c1=O)C(c1ccccc1Cl)C(C#N)=C(N)O2 (centres undefined),-105*,0,-18%,0%
COc1ccc(C(=O)Nc2oc3ccccc3c(=O)c2-c2ccc(F)cc2)cc1,x,x,x,52%
COc1ccc(C(=O)Nc2ccc(N3CCN(c4ccccc4)CC3)c(C(=O)O)c2)cc1,x,x,x,-25%
Cc1noc(-c2ccc3c(c2)OCO3)c1C(=O)NCCSCc1ccccc1,x,x,x,20µM*
Cc1ccc(N(C(C)C(=O)Nc2ccc(C)c(Cl)c2)S(C)(=O)=O)cc1C (centres undefined),x,x,x,-22%
CN1CCN(C(=O)Cn2nc(-c3ccc(Cl)cc3)c3ccccc3c2=O)CC1,x,x,x,3%
NC(=O)c1ccccc1NCc1cccc2ccccc12,x,x,x,-14%
c1ccc(N2CCN(c3ccccc3)C2c2cccs2)cc1,3,-132*,-2%,1%
Cc1cccc(C)c1OCc1nnc(NC(=O)Nc2ccc(F)cc2)s1,x,x,x,-16%
CC(=O)Nc1c(S(=O)(=O)c2ccccc2)c2nc3ccccc3nc2n1Cc1ccccc1,3,7,-2%,0%
CN(C)CCCNS(=O)(=O)c1ccc(N2CCN(Cc3ccc4c(c3)OCO4)CC2)c([N+](=O)[O-])c1,-21,43,6%,2.8µM*
CCn1c2c(c3cc(OCC(C)C)ccc31)CCCC2=O,5,-14,32µM*,4%[57.4 µM]
SMILES,KCNH2 3.1 inh,hERG WT inh,A-T KAP1 phos,12-LOX inh
COc1cc(NC(=O)N2CCC3(CC2)N=C(c2cccc(Cl)c2)C(=O)N3)cc(OC)c1OC,x,x,x,-7%
Cn1c(CN2CCN(c3ccccc3NC(=O)c3ccccc3)CC2)nc2ccccc21,x,x,x,20%
CCCN(CCC)CC(=O)Nc1sc2c(c1C(=O)Nc1ccc(OC)cc1)CCC2,x,x,x,30%
COC(=O)c1ccc(OCC(O)CNC2CCCC2)cc1 (centres undefined),-6,3,7%,u
C/C(=N\NC(=O)c1ccccc1-n1cccc1)C1CC1,-76*,-4,2%,19%
CC(=O)Nc1ccc(CN2CC3CCC(C2)N3c2ccc(C(F)(F)F)cc2)cc1,x,x,x,6%
